# The campaign covered roughly 65,000 compounds. About 2,100 (3.2%) showed an effect of 50% or more. The median lay at about -52%. The entries come from a sample that favours strong results as a whole.
# Test system: Plasmodium falciparum
# Assay: Screen against P. falciparum Asexual Blood Stage (ABS), at 5uM
# Format: functional, Dd2
# Conditions: tested at 5 uM
row,Compound,INHIBITION
1,Cc1ncsc1CN1C[C@@H](OCc2ccccn2)[C@H]2OCCC[C@H]21,-244%
2,O=C(Cc1ccc(O)c(F)c1)N1CCN(CC2CC2)[C@@H]2CS(=O)(=O)C[C@@H]21,-78.4%
3,CO[C@H]1CCN(C2CCOCC2)C[C@@H]1Cc1ccccc1,78.7%
4,CCOc1ccc(Br)cc1C1CCCCN1 (stereo not drawn),78.2%
5,CCN(CC)C(CNC(=O)c1c(C)noc1C(C)C)c1ccsc1 (stereo not drawn),78.7%
6,c1ccc(-c2nnc(CNC3CCCN(c4cccnn4)C3)o2)cc1 (stereo not drawn),75.8%
7,COc1ccc(F)cc1C(=O)C1CCCN(Cc2ccc(C)s2)C1 (stereo not drawn),17%
8,Cc1cc(CN2C[C@@H]3CC[C@H]2CN(Cc2[nH]cnc2C)C3)on1,-63.7%
9,Cc1ccc(F)cc1CC(=O)N(CCN1CCOCC1)Cc1ccco1,-12.9%
10,Cc1cc(CN2C[C@@H]3COC[C@]3(c3nnc(C)o3)C2)no1,-26.2%
11,c1cnc(N2CCO[C@@H]3CN(Cc4ccoc4)C[C@@H]3C2)nc1,-30.5%
12,Cc1[nH]c2ccccc2c1-c1ccnc(NCCN2CCOCC2)n1,82.5%
13,c1cncc(COCC2CC[C@H]3[C@H]2OCCN3Cc2ccoc2)c1 (stereo partly drawn),-12.2%
14,c1ccc(-c2ncc(CN3CCC4(CCNCC4)C3)cn2)cc1,10.6%
15,Cc1ccc(N2CCO[C@H]3CN(Cc4cccnc4)C[C@H]32)nn1,-18.3%
16,COCCN1CC[C@@H]2CN(Cc3cccnc3OC)C[C@@H]2C1,-68%
17,Cc1noc(C)c1CN1CCO[C@H]2CN(Cc3cncn3C)C[C@H]21,-42.6%
18,Cc1nc(CN2CCCC(NCCc3ccccc3Cl)C2)no1 (stereo not drawn),82.3%
19,O=C(C[C@@H]1COC[C@H]2CN(Cc3cccnc3)C[C@@H]12)NCC1CC1,-71.5%
20,CC(C)(C)c1n[nH]c(C2CN(CC3CCC3)CCO2)n1 (stereo not drawn),-108%
21,CC(C)Nc1ccnc(N2Cc3cnc(C(C)(C)C)nc3C2)n1,50.1%

row,Compound,INHIBITION
1,Cn1cc(N2C(=O)CC[C@@H]3[C@H]2CCN3Cc2ccncc2)cn1,-123%
2,CCc1noc(CN2CCN(C(=O)Cc3ccc(F)cc3)CC2)n1,-9.72%
3,NCC(c1cccnc1)N1CCOCC1 (stereo not drawn),-122%
4,c1ccc(O[C@H]2CO[C@@]3(CCCN(Cc4nccs4)C3)C2)nc1,-90.3%
5,CC(NCC1CCN(CCO)CC1)c1ccc(OC(F)(F)F)cc1 (stereo not drawn),93.8%
6,Cc1noc(C)c1CN1CC[C@H]2C[C@@H](c3ccncn3)O[C@@H]2C1,-98.1%
7,CS(=O)(=O)c1ccc(-c2cc(O)cc(CCC3CCCCN3)c2)cc1 (stereo not drawn),70.3%
8,Cc1ccc(CN2CCO[C@H]3[C@H](OCc4cccnc4)CC[C@@H]32)o1,-70.3%
9,CCN1CCN(c2ccc(NC(=O)CC(C)C)c(C)c2)CC1,-6.8%
10,CCc1[nH]c(C2(N)CCCC2)nc(=O)c1C,-32.3%
11,N#Cc1cccc(CN2CCO[C@@H]3CNC[C@@H]32)c1,-52.7%
12,Oc1cccc(CN2C[C@@H]3CC[C@H]2CN(Cc2ccncc2)C3)c1,-31.9%
13,COc1ccc(C)cc1CC(=O)N1CCN(CC(C)O)CC1 (stereo not drawn),-34.3%
14,Cc1cc(CN2C[C@@H]3COC[C@]3(CN(C)C)C2)no1,-59%
15,O=C(Nc1ccc(Cl)cn1)C1CCCN(CCc2ccncc2)C1 (stereo not drawn),71.9%
16,Cc1ccc(CN2CCO[C@@H]3[C@@H](OCc4cccnc4)CC[C@@H]32)o1,-89.9%
17,CC(C)C(NC(=O)c1ccccc1)C(=O)N1CCC2(CC1)OCCO2 (stereo not drawn),-37.3%
18,Cc1noc(C)c1CN1C(=O)[C@@H]2CC[C@H]1CN(Cc1ncc[nH]1)C2,-55.8%
19,Fc1ccc2c(c1)C1(CCNCC1)CC2NC1CC1 (stereo not drawn),83%
20,CN(C)[C@@H]1CCN(c2ncc(F)cn2)[C@H]1Cc1ccccc1,89%
21,O=C([C@H]1CN(Cc2ccncc2)C[C@H]2OCC[C@@H]12)N1CCCCO1,-89.5%

row,Compound,INHIBITION
1,COc1ccc2c(c1)c(C(=O)Nc1nnn[nH]1)cn2C(C)C,-11.6%
2,CCn1ccnc1CN1CCCN(C(=O)Cc2csc(C)n2)CC1,-15.3%
3,CCn1ccnc1CN1CCCN(C(=O)Cc2ccc(C)cc2)CC1,-118%
4,CN1CCCc2c1nc1c(c2N)CCCC1,75.8%
5,Cc1noc(C)c1CN1C[C@@H](OCC(=O)N(C)C)[C@H]2OCCC[C@H]21,-76.4%
6,O=C(NC[C@H]1C[C@@H]2CCN1C[C@@H]2CN1CCCCC1)Nc1ccccc1,-34.9%
7,CC(C)N1CCC(Cn2cc(C(N)=O)cn2)CC1,-7.48%
8,O=C(Cn1ccc2ccc(Br)cc21)NC[C@@H]1CCCN2CCCC[C@H]12,79.3%
9,Cn1nc(CN2CCCCC(N)C2)c2c(Cl)cccc21 (stereo not drawn),66.2%
10,O=C1CO[C@@H]2CN(Cc3ccsc3)C[C@H]2N1Cc1ccncc1,-56.6%
11,O=C(c1ncccn1)N1C[C@@H]2CN(CC3CC3)CCO[C@@H]2C1,-14.4%
12,COCCNc1c(C#N)c2c(c3nncn13)CN(C)CC2,-128%
13,CCCc1nc(C(=O)N[C@H]2COC[C@@H]2N2CCN(C)CC2)cs1,-49.3%
14,Cc1cc(CNC(=O)CCc2ccc(S(N)(=O)=O)cc2)no1,-28.2%
15,Fc1cnc(N2C[C@H]3CN(Cc4cccc(F)c4)C[C@H]3C2)nc1,21.5%
16,c1cnc(N2CC3(CCN(Cc4ccncc4)C3)C2)nc1,-104%
17,O=C(C1CCC1)N1CCO[C@@H]2CNC[C@@H]21,-39.2%
18,COCCC1(CNC(=O)Nc2ccnc(C)c2)CCCC1,72.6%
19,O=C(N1CCCC1)N1C[C@@H]2CCNC[C@@H]21,-67.9%
20,CC(Cn1cccn1)NCc1cccc(C#N)c1 (stereo not drawn),-46.4%
21,c1cncc(O[C@@H]2CC[C@H]3[C@H]2OCCN3C2CCCC2)c1,-118%
